Hit rate of the full screen: of about 10,000 compounds, about 25 (0.2%) were called active.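 The calls were made as follows: active = compound among top-ranked inhibitors of TNF-induced VCAM-1 adhesion protein staining, with the hit upheld by image or statistical review; inactive = the rest, including hits rejected on review.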 For the sample, actives were picked, then their nearest neighbours and some compounds at random.

A short description of this test: inhibitors of TNFa-induced VCAM-1 surface display, cell-based, plate reader, pooled HUVEC, TNFa stimulus (AID 454). The conditions noted are these: HUVEC TNFa-induced VCAM-1 surface immunofluorescence; stronger effect = higher value,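 compound tested at 5 µM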.
In general, inhibition refers to the relative decrease from the control value, in per cent. Turning to `COCCn1c(COc2ccc(Cl)cc2)nnc1SCC(N)=O`, the inhibition result is “inactive”.
The entry for `c1cc2c(cc1Nc1nc(-c3ccc4c(c3)OCO4)cs1)OCCO2` is “inactive”.
For `Cc1[nH]n(C(N)=S)c(=O)c1C(c1ccccc1)C(C#N)C#N` (configuration not stated), the inhibition entry is “inactive”.
The entry for `Cc1ccc(O)c(-c2cc(C(=O)Nc3ccc(S(=O)(=O)N4CC(C)OC(C)C4)cc3)[nH]n2)c1` (configuration not stated) is “inactive”; for `O=C(c1ccccc1)c1ccc(N2CCOCC2)c(NC(=O)c2ccco2)c1` it is “inactive”; for `CC(C)n1c(=NC(=O)c2ccco2)c(C#N)cc2c(=O)n3ccccc3cc21` it is 78.8% (active).
The entry for `O=S(=O)(Nc1ccccn1)c1ccc(Oc2ccccc2)cc1` is “inactive”; for `CSc1ccc(Cn2nnc(C(=O)NCc3ccccc3)c2N)cc1` it is “inactive”; for `COc1ccc(-c2nc3c(c(=O)n(C)c(=O)n3C)n2CC2CC(c3ccccc3)=NO2)cc1OC` (configuration not stated) it is 73.1% (active).
The entry for `CSc1ncc(Cl)c(C(=O)Nc2ccc(S(=O)(=O)N3CCOCC3)cc2)n1` is “inactive”; for `Cn1c(=O)[nH]c(=O)c2[nH]c(CN3CCN(C(=O)c4ccco4)CC3)nc21` it is “inactive”.
Take `Cc1ccc2nc(NC(=O)Cn3cc4c(n3)CCCCC4)sc2c1`: the inhibition entry is “inactive”.
The entry for `COc1cc(OC)c2c(c1)OC(c1ccc(OC)c(OC)c1)C(O)C2=O` (configuration not stated) is “inactive”; for `COC(=O)c1[nH]c2cc(OC)ccc2c1NC(=O)CCN1CCCCC1` it is “inactive”; for `O=c1[nH]c2sc3c(c2c2nncn12)CCCC3` it is “inactive”.
`O=S(=O)(Nn1cnnc1)c1ccccc1Cl`: the inhibition entry is “inactive”.
The entry for `COc1ccc(OC)c(C2C(C(=O)Nc3cccnc3)=C(C)NC3=C2C(=O)CCC3)c1` (configuration not stated) is “inactive”; for `CC(=O)N1CCN(c2ccc(N=Cc3c(O)n(Cc4ccccc4)c(=O)[nH]c3=O)cc2)CC1` it is “inactive”; for `Cn1nc(-c2ccc(N3CCCCC3)c(NC(=O)c3ccco3)c2)c2ccccc2c1=O` it is 83.4% (active).
For `CC(=O)[C@H]1CC[C@H]2[C@@H]3CCC4=CC(=O)CC[C@]4(C)[C@H]3CC[C@]12C`, the inhibition is 96.7% (active).
The entry for `CCC(=O)N[C@@H]1CC(C(C)(C)NC(=O)CC)CC=C1C` (some centres not stated) is “inactive”; for `CC(=O)OCC(=O)[C@H]1CC[C@H]2[C@@H]3CCC4=CC(=O)CC[C@]4(C)[C@H]3CC[C@]12C` it is “inactive”; for `O=C(Nc1nc2c(s1)CCc1ccccc1-2)c1cccs1` it is “inactive”.
The entry for `O=C(O)c1[nH]c2ccc(Cl)cc2c1CC(=O)N1CCN(C(=O)c2ccco2)CC1` is “inactive”; for `COc1ccc(CCn2c(N)c(C#N)c3nc4ccccc4nc32)cc1OC` it is “inactive”; for `Cc1nn(-c2ccc(F)cc2)c2c1cc(C#N)c1nc3ccccc3n12` it is “inactive”.
The entry for `COc1cc(CC(=O)Nc2ncc(C)s2)cc(OC)c1OC` is “inactive”; for `CCOCCn1c(CN2CCC(Cc3ccccc3)CC2)nc2c1c(=O)n(C)c(=O)n2C` it is “inactive”; for `COc1ccc(-c2cc(C(=O)NCc3ccc(Cl)cc3)no2)cc1OC` it is “inactive”.
Turning to `O=S1(=O)C=C(Sc2nc3ccccc3s2)c2ccccc21`, the inhibition was 110% (inactive).
The figure for `Cc1cc(C)nc(SC2=CS(=O)(=O)c3ccccc32)n1` is 91% (active); for `CC(C)(C)C1=Nn2c(nnc2-c2n[nH]c3c2CCC3)SC1` it is “inactive”; for `O=C1c2ccccc2C(Nc2ccc(-c3nc4ccccc4[nH]3)cc2)N1Cc1ccco1` (configuration not stated) it is “inactive”.
The entry for `COc1ccc(Cc2nc(-c3ccc(NC(=O)c4cccnc4)cc3)no2)cc1` is “inactive”.
The entry for `CCc1ccc2[nH]c(=O)c(C(c3nnnn3CC3CCCO3)N3CCN4CCCC4C3)cc2c1` (configuration not stated) is “inactive”; for `COc1ccc(CCNc2nc(N3CCOCC3)nc(N3CCOCC3)n2)cc1OC` it is “inactive”.
For the compound `CC1CCN(C(=O)CN2C(=O)C(C)(C)Oc3ccc(C(=O)NC4CCCC4)cc32)CC1`, the inhibition result was “inactive”.
The entry for `Cn1c(=O)c2c(nc(SCC(=O)NCc3ccc4c(c3)OCO4)n2Cc2ccccc2)n(C)c1=O` is “inactive”; for `C[C@]12CC[C@H]3[C@@H](CCC4=CC(=O)CC[C@@]43C)[C@@H]1CC[C@@H]2C(=O)CO` it is “inactive”.
`CCC1CCCCN1S(=O)(=O)c1ccc(C(=O)Nc2nnc(-c3cccs3)o2)cc1` (configuration not stated): the inhibition entry was “inactive”.
As for `CCCC1Cc2c(sc3ncnc(N)c23)CO1` (configuration not stated), the inhibition result was “inactive”.
The entry for `COc1cccc(Cn2c(Oc3ccccc3)nc3c2c(=O)n(C)c(=O)n3C)c1` is “inactive”; for `CCc1nc(C)c(C#N)c2cc(OC)c(OC)cc12` it is “inactive”.
The entry for `COc1ccc(C(=O)Cn2nnc(-c3cccs3)n2)cc1` is “inactive”; for `CCOC(=O)N1CCN(S(=O)(=O)c2cc(Cl)ccc2Cl)CC1` it is “inactive”.
The entry for `CN(C)/C=C(\C#N)c1nc2ccccc2[nH]1` is “inactive”; for `Cc1cc(C)n(-c2nc3ccccc3c(=O)n2OCCOc2ccccc2)n1` it is “inactive”.
With `O=C(NCCC1=CCCCC1)c1cc2c(s1)CS(=O)(=O)C2`, the inhibition result is “inactive”.
The entry for `CCC(=O)N(Cc1ccco1)c1nc(-c2cc(OC)ccc2OC)cs1` is “inactive”; for `COC(=O)C1=C(C)N(c2ccc(C(=O)OC)cc2)C(=O)C1` it is “inactive”; for `Cc1ccccc1Nc1nc(N)nc(CSCc2c(C)noc2C)n1` it is “inactive”.
The entry for `CCOC(=O)c1sc(NS(=O)(=O)c2ccc(NC(C)=O)cc2)nc1C` is “inactive”.

(Values after PubChem BioAssay AID454 (Sanford-Burnham Center for Chemical Genomics, 2006).)
